These results are taken from PubChem BioAssay (EPA / NIEHS).

The AC50 is the concentration at which the activity in the assay is half-maximal.

What all share (conditions): mRNA level, 48 h; actives raise or lower the signal
Read-out in assay [1]: Interleukin 6 (IL6), IL6 (gene 3569)
The assay is described as follows: LTEA_HepaRG_IL6: Life Technologies and Expression Analysis (LTEA) Assay for Interleukin 6 (IL6) using HepaRG (AID 2283509). In short, it runs like this:
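HepaRG, ~100,000 cells/well, 48 h pre-culture; serum-free induction medium; cmpd 8-pt half-log from 100 uM, 0.5% DMSO, duplicate, 48 h. Lysis in RLT, TaqMan qRT-PCR; gain or loss vs DMSO.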

Read-out in assay [2]: Interleukin 6 Receptor (IL6R), IL6R (gene 3570)
The assay is described as follows: LTEA_HepaRG_IL6R: Life Technologies and Expression Analysis (LTEA) Assay for Interleukin 6 Receptor (IL6R) using HepaRG (AID 2283510).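 As to AC50: differentiated human HepaRG liver cells in serum-free induction medium; TaqMan qRT-PCR signal normalized to ACTB GAPDH and POLR2A housekeeping genes.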 The method, boiled down:
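Readout is IL6R transcript level by TaqMan qRT-PCR, normalized to three housekeeping genes and fitted bidirectionally against 0.5% DMSO controls. Human HepaRG cells received chemicals for 48 h in serum-free induction medium, highest concentration 100 uM.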

Read-out in assay [3]: Potassium channel subfamily K member 1 (KCNK1), KCNK1 (gene 3775)
The assay is described as follows: LTEA_HepaRG_KCNK1: Life Technologies and Expression Analysis (LTEA) Assay for Potassium channel subfamily K member 1 (KCNK1) using HepaRG (AID 2283511). The method, boiled down: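 Gain or loss of KCNK1 mRNA is the read-out, quantified by qRT-PCR against three housekeeping genes after 48 h chemical treatment of human HepaRG liver cells. Concentrations ran from 100 uM downward in half-log steps, vehicle 0.5% DMSO.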

Read-out in assay [4]: Keratin 19 (KRT19), KRT19 (gene 3880)
Briefly: LTEA_HepaRG_KRT19: Life Technologies and Expression Analysis (LTEA) Assay for Keratin 19 (KRT19) using HepaRG (AID 2283512). In short, it runs like this: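 Differentiated HepaRG cells in serum-free induction medium, exposed 48 h in duplicate to 8 half-log concentrations up to 100 uM in 0.5% DMSO. KRT19 mRNA by qRT-PCR, normalized to ACTB, GAPDH, POLR2A; bidirectional fit vs DMSO.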

Read-out in assay [5]: JUN Transcription Factor, JUN (gene 3725)
The assay is described as follows: LTEA_HepaRG_JUN: Life Technologies and Expression Analysis (LTEA) Assay for JUN Transcription Factor using HepaRG (AID 2283513). In short, it runs like this:
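Cells plated 48 h, medium switched to serum-free induction medium, then dosed 48 h (100 uM top, half-log dilutions, 0.5% DMSO). RNA isolated; JUN measured by qRT-PCR against three housekeeping genes; gain or loss fitted relative to DMSO.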

Read-out in assay [6]: Lipase C (LIPC), LIPC (gene 3990)
The assay is described as follows: LTEA_HepaRG_LIPC: Life Technologies and Expression Analysis (LTEA) Assay for Lipase C (LIPC) using HepaRG (AID 2283514). In short, it runs like this:
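Read-out is LIPC transcript level by TaqMan qRT-PCR, normalized to three housekeeping genes, after 48 h chemical treatment of human HepaRG liver cells. Curves span eight concentrations topping at 100 uM; activity in either direction scored relative to 0.5% DMSO.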

Read-out in assay [7]: Lipoprotein lipase (LPL), LPL (gene 4023)
The assay is described as follows: LTEA_HepaRG_LPL: Life Technologies and Expression Analysis (LTEA) Assay for Lipoprotein lipase (LPL) using HepaRG (AID 2283515). The method, boiled down:
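Read-out is LPL transcript level by qRT-PCR, normalized to three housekeeping genes and fitted bidirectionally against the DMSO control. Human HepaRG cells received chemicals for 48 h at up to 100 uM.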

Read-out in assay [8]: MicroRNA 122 (MIR122), gene 406906
The assay is described as follows: LTEA_HepaRG_MIR122: Life Technologies and Expression Analysis (LTEA) Assay for MicroRNA 122 (MIR122) using HepaRG (AID 2283516). Also: the transcript read is the microRNA miR-122. In short, it runs like this:
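HepaRG plated 48 h, switched to serum-free induction medium, then treated in duplicate for 48 h (100 uM top, half-log steps, 0.5% DMSO vehicle). RNA isolated, qRT-PCR performed, concentration-response fitted both directions relative to DMSO.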

Read-out in assay [9]: matrix metalloproteinase-10 (MMP10), MMP10 (gene 4319)
The assay is described as follows: LTEA_HepaRG_MMP10: Life Technologies and Expression Analysis (LTEA) Assay for matrix metalloproteinase-10 (MMP10) using HepaRG (AID 2283517). The method, boiled down: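 Gain or loss of MMP10 mRNA is fitted relative to the 0.5% DMSO vehicle. The human hepatic line HepaRG receives a 48-hour serum-free exposure, in duplicate, with a maximum concentration of 100 uM.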

Read-out in a further assay: MYC, MYC (gene 4609)
Briefly: LTEA_HepaRG_MYC: Life Technologies and Expression Analysis (LTEA) Assay for MYC using HepaRG (AID 2283518). The method, boiled down:
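Differentiated HepaRG cells exposed 48 h in serum-free induction medium to 8 concentrations (top 100 uM, half-log steps; 0.5% DMSO), duplicate. MYC mRNA measured by Fluidigm qRT-PCR, normalized to ACTB, GAPDH, POLR2A; bidirectional fit versus DMSO.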

Active and inactive are the calls of the source. The calls were made as follows: active = hit-call score of the fitted dose curve at least 0.9, where 1 is the maximum; inactive = score below 0.9.

As to `Cc1ccc(C)c(O)c1C`, the call in [1], in [2], in assay [3], in [4], in assay [5] and in assay [6] was inactive. The outcome is “inactive” in assay [7]; “inactive” in assay [8]; “inactive” in assay [9]; “inactive” with MYC, MYC (gene 4609).
Turning to `O=C(O)CCCCC(=O)O`, the result in [1], in assay [2], in assay [3], in assay [4], in [5] and in assay [6] was inactive. The outcome in [7] was “inactive”; in assay [8], “inactive”; in assay [9], “inactive”; with MYC, MYC (gene 4609), “inactive”.
`Clc1cc(Cl)c(Cl)cc1Cl`: the outcome in assay [1], in [2], in assay [3], in [4], in assay [5] and in assay [6] was inactive. Also, the outcome in assay [7] is “inactive”; in [8] it was “inactive”; in assay [9], “inactive”; with MYC, MYC (gene 4609), “inactive”.
On to `Cc1ccc(C(C)C)c(O)c1`, for which the outcome in [1], in assay [2], in assay [3], in [4], in [5] and in assay [6] was inactive. Also, the outcome is “inactive” in assay [7]; “inactive” in assay [8]; “inactive” in assay [9]; “inactive” with MYC, MYC (gene 4609).
For the compound `CC1(C)NC(=O)NC1=O`, the result in [1], in assay [2], in [3], in assay [4], in assay [5] and in [6] was inactive. Moreover, the outcome in [7] is “inactive”; in [8], “inactive”; in assay [9] it was “inactive”; in the assay with MYC, MYC (gene 4609), “inactive”.
As for `CCCCCCCCCCO`, the compound was called inactive in assay [1], in assay [2], in assay [3], in assay [4], in assay [5] and in [6]. The outcome in [7] was “inactive”; in assay [8], “inactive”; in [9] it was “inactive”; with MYC, MYC (gene 4609), “inactive”.
With `CC(=O)C(C)=CC1C(C)=CCCC1(C)C` (stereo not drawn), the compound was called inactive in [1], in [2], in assay [3], in assay [4], in assay [5] and in [6]. For the same compound, the outcome in assay [7] was “inactive”; in assay [8], “inactive”; in assay [9] it was “inactive”; with MYC, MYC (gene 4609), “inactive”.
`Cc1cccc(C)c1O`: the compound was called inactive in assay [1], in [2], in [3], in assay [4], in assay [5] and in [6]. For the same compound, the outcome in assay [7] was “inactive”; in assay [8] it was “inactive”; in [9], “inactive”; with MYC, MYC (gene 4609), “inactive”.
Turning to `Cc1cc(NC(=O)C(=O)O)cc(C)c1Oc1ccc(O)c2c1CCC2`, the compound was classed as inactive in assay [1], in assay [2], in assay [3], in assay [5], in [6] and in [7]. Besides, the outcome in assay [8] was “inactive”; in assay [9], “inactive”; in the assay with MYC, MYC (gene 4609), “inactive”. In addition, the AC50 in [4] was 0.0224 µM (active).
Take `O=C(O)Cc1ccccc1Nc1c(Cl)cccc1Cl`: the call in assay [1], in [2], in [3], in assay [4], in assay [5] and in [6] was inactive. Further, the outcome was “inactive” in assay [7]; “inactive” in assay [8]; “inactive” in [9]; “inactive” with MYC, MYC (gene 4609).
For the compound `CC(=O)Oc1ccccc1C(=O)O`, the outcome in assay [1], in assay [2], in assay [3], in assay [4], in [5] and in assay [6] was inactive. Further, the outcome is “inactive” in [7]; “inactive” in [8]; “inactive” in [9]; “inactive” with MYC, MYC (gene 4609).
As for `CCCCCCCCCCCC(=O)OC`, the outcome in assay [1], in assay [2], in assay [3], in assay [4], in assay [5] and in assay [7] was inactive. Further, the outcome is “inactive” in assay [8]; “inactive” in assay [9]; “inactive” with MYC, MYC (gene 4609).
Turning to `C=CCOC(=O)c1ccccc1C(=O)OCC=C`, the call in assay [1], in [2], in assay [3], in assay [4], in [5] and in assay [6] was inactive. In addition, the outcome in assay [7] is “inactive”; in [8], “inactive”; in [9], “inactive”; in the assay with MYC, MYC (gene 4609), “inactive”.
Regarding `O=C(N[C@@H](Cc1ccccc1)[C@@H](O)C(=O)N1C[C@@H](O)[C@@H](O)C1)c1cc2cc(Cl)ccc2[nH]1`, the compound was called inactive in assay [1], in assay [2], in assay [3], in [4], in [5] and in assay [6]. Further, the outcome was “inactive” in assay [8]; “inactive” in [9]; “inactive” in the assay with MYC, MYC (gene 4609). The AC50 in [7] was 20.1 µM (active).
As to `COc1ccc2c(c1)c(CC(=O)O)c(C)n2C(=O)c1ccc(Cl)cc1`, the outcome in [1], in assay [2], in [3], in assay [4], in [5] and in [6] was inactive. For the same compound, the outcome in assay [7] is “inactive”; in assay [8] it was “inactive”; in assay [9], “inactive”; in the assay with MYC, MYC (gene 4609) it was “inactive”.
For `CCCCCCCCCCCCCCCCCC(=O)O`, the outcome in assay [1], in assay [2], in assay [3], in assay [4], in [5] and in assay [6] was inactive. For the same compound, the outcome in assay [7] is “inactive”; in assay [8], “inactive”; in assay [9] it was “inactive”; with MYC, MYC (gene 4609), “inactive”.
As for `C1CCC(SSC2CCCCC2)CC1`, the result in [1], in assay [2], in assay [3], in assay [4], in [5] and in assay [6] was inactive. For the same compound, the outcome in [7] was “inactive”; in assay [8] it was “inactive”; in assay [9], “inactive”; in the assay with MYC, MYC (gene 4609) it was “inactive”.
Take `CC1=C(/C=C/C(C)=C/C=C/C(C)=C/CO)C(C)(C)CCC1`: the result in assay [1], in assay [2], in assay [3], in assay [4], in assay [5] and in assay [7] was inactive. Moreover, the outcome is “inactive” in assay [8]; “inactive” in assay [9]; “inactive” with MYC, MYC (gene 4609).
Consider `CN[C@H]1CC[C@@H](c2ccc(Cl)c(Cl)c2)c2ccc(S(N)(=O)=O)cc21`, for which the AC50 in assay [1] was 77.4 µM (active); in assay [2], 50 µM (active); in [4], 10.9 µM (active); in assay [5], 94.5 µM (active); in assay [6], 15.8 µM (active); in [7], 11.9 µM (active). In addition, the AC50 in [9] was 66.4 µM (active). Also, the outcome in assay [3] is “inactive”; in [8], “inactive”; in the assay with MYC, MYC (gene 4609), “inactive”.
In the case of `CCCCCCCCCCCCCCCC`, the outcome in assay [1], in assay [2], in [3], in [4], in [5] and in [6] was inactive. Moreover, the outcome in [7] was “inactive”; in assay [8], “inactive”; in assay [9], “inactive”; with MYC, MYC (gene 4609), “inactive”.
In the case of `CCOC(=O)C(C)(C)Oc1ccc(Cl)cc1`, the compound was called inactive in assay [1], in assay [2], in assay [3], in assay [4], in [5] and in assay [6]. The outcome in [7] is “inactive”; in [8], “inactive”; in [9] it was “inactive”; with MYC, MYC (gene 4609), “inactive”.
